Experimental findings from PubChem BioAssay (NCATS) are described below.

Values without a mark were called inactive. Results filed as inconclusive are left out. The source made the active and inactive calls. Unless noted, the call rests on the fitted dose curve; in most records, active means well fitted curve in either direction with a large enough effect (not every such curve was filed as active); inconclusive means small, poorly fitted or top-dose-only effect, or another doubt; inactive means flat fitted curve, though single readings scatter.

Assay [1] has as its target Lysosomal acid glucosylceramidase (Homo sapiens) (UniProt P04062). Put plainly: Glucocerebrosidase-p2 (AID 348; in the data active means potency below about 10 µM; further: potency means the concentration at half of the fitted maximal effect). Particulars: purified GBA, blue fluorogenic substrate, 40 min. The method, boiled down: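 Compounds titrated from 0.6 nM upwards against 0.2 nM enzyme in pH 5.9 citric acid/KH2PO4, taurocholate, tween-20; blue fluorogenic substrate 80 uM, 40 min room temperature, stopped and read Ex 365/Em 440 for AC50.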

Assay [2] can be described thus: AP1 Signaling Pathway (AID 357). Further: on the % scale 0 is the no-effect control and ±100 the full control effect. The following applies: ME-180 AP-1-bla reporter, EGF-induced, beta-lactamase ratio, 5 h; at 7.69 µM (top of the series) unless noted. The method, boiled down: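 ME-180 cells with beta-lactamase reporter under AP-1 response element, stimulated with EC50 EGF; compounds tested in titration series, 5 h at 37 °C. CCF4 substrate added 2.5 h at room temperature; 460/530 nm emission ratio gave %activity and AC50.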

For assay [3], the target named is Cytochrome P450 1A2 (Homo sapiens) (UniProt P05177). Nature of the assay: p450-cyp1a2 (AID 410; calls by dose curve; further: potency means the concentration at half of the fitted maximal effect;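 on activity change, negative = inhibition: -100% = full effect of reference inhibitor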). Particulars: recombinant CYP1A2, luciferin-ME demethylation, luminescence; series mostly up to 11.4 µM. The method, boiled down: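 20nM CYP1A2 with 100uM Luciferin-ME (at Km) in 100mM KPO4; compound preincubated 10 min, NADPH regeneration added, 60 min at room temperature. Luciferin quantified by luminescence after detection reagent; normalized to 57 uM furafylline.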

Assay [4] in a line: NFAT Signaling Pathway (AID 444).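 Further: carbachol stimulus at about its EC50 of 1 µM final; on the % scale 0 is the no-effect control and ±100 the full control effect.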 Particulars: Jurkat NFAT-bla M1, carbachol, beta-lactamase ratio, 5 h; at 7.69 µM (top of the series) unless noted. The method, boiled down:
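Read-out: CCF4 FRET ratio (460 nm/530 nm) after 1 h RT dye loading, used for %activity and AC50 from titration series. Cells: Jurkat NFAT-β-lactamase/M1 line, treated with compound plus 1 uM carbachol for 5 h, 37 °C.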

A short description of assay [5]: Stat Signaling Pathway (AID 446).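 Further: ME-180 cervical cancer cells given 40 pM IL-6 alongside compound; SIE-controlled beta-lactamase reporter measured as 460/530 nm FRET emission ratio; on the % scale 0 is the no-effect control and ±100 the full control effect.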 The following applies: ME-180 SIE beta-lactamase reporter, IL-6 stimulated, 5 h; at 7.69 µM (top of the series) unless noted. In short, it runs like this:
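Screening format detects activators and inhibitors alike: ME-180 SIE-bla cells stimulated at 40 pM IL-6 for 5 hrs with compound, then dual-emission beta-lactamase read at 405 nm excitation.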

In assay [6] the target is Glucocorticoid receptor (Homo sapiens) (UniProt P04150). Nature of the assay: GR-GFP Redistribution (AID 450;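 active means compounds whose dose series gives a full or clear partial fitted curve of increased nuclear translocation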; further: potency means the concentration at half of the fitted maximal effect). Particulars: U2OS GR-GFP nuclear translocation, laser cytometry, 2 h.
For assay [7] the target is unchanged. Nature of the assay: GR-EFC Redistribution (AID 451; calls by dose curve; further: potency means the concentration at half of the fitted maximal effect). Particulars: CHO-K1 GR-EFC translocation, beta-gal luminescence, 2 h. The method, boiled down: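 Translocation of GR-ED fusion to nuclear EA restores b-gal, read by luminescence after 1 h room-temperature detection. Engineered CHO-K1 biosensor cells, 1,000/well, exposed 2 h at 37 C to titrations up to 46 uM final.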

Assay [8] addresses Mitogen-activated protein kinase 10 (Mus musculus) (UniProt Q61831). Nature of the assay: JNK3 AlphaScreen Assay (AID 530).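 Further: kinase came from lysate of stimulated human HepG2 cells; signal reports phosphorylation of biotinylated GST-cJun 1-79 at Ser73 with 10 µM ATP; on the % scale 0 is the no-effect control and ±100 the full control effect.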 Particulars: JNK3 lysate, c-Jun phosphorylation; series mostly up to 11.4 µM. The method, boiled down:
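Compound titrations were preincubated 15 minutes at room temperature with substrate, antibody and pre-activated JNK3-containing HepG2 lysate. Reactions were started with 10 uM ATP and stopped with EDTA-containing bead buffer for AlphaScreen detection.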
Background: Bead proximity is the source of the signal in Alpha formats.

Assay [9] concerns the target 3',5'-cyclic-AMP phosphodiesterase 4B (Homo sapiens) (UniProt Q07343). Put plainly: qHTS Assay for Inhibitors of PDE-IV (AID 607; active means well fitted activation curve with a large enough effect in the main read-out, with a control signal flat, not every such curve was filed as active; further: % of control where 0% means no effect). The following applies: HEK293 ACTOne CNG channel cells, membrane potential fluorescence; series mostly up to 22.9 µM. In short, it runs like this:
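The readout is membrane depolarisation from a cAMP-sensing CNG channel, detected with a potential dye at ex 535/em 590. Cells were HEK293-derived (endogenous PDE-IV) at 1000 cells/well, titrated up to 22.9 uM final.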

Lysosomal acid glucosylceramidase (Homo sapiens), sequence (P04062 whole entry, looked up): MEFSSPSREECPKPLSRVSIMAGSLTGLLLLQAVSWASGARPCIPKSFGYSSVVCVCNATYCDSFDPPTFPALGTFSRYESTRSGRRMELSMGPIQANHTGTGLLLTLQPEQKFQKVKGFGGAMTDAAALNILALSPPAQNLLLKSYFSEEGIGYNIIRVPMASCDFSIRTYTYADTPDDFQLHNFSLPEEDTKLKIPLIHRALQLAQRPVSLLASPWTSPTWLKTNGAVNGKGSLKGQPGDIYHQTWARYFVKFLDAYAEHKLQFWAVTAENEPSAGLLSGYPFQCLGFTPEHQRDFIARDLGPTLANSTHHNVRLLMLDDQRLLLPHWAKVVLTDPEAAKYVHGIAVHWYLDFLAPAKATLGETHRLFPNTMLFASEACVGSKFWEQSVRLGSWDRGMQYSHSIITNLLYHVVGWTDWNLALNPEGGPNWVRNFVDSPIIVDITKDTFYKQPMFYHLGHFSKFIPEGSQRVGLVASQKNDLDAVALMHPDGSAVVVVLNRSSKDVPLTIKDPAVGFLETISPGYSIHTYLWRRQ
3',5'-cyclic-AMP phosphodiesterase 4B (Homo sapiens), sequence (Q07343 whole entry, looked up): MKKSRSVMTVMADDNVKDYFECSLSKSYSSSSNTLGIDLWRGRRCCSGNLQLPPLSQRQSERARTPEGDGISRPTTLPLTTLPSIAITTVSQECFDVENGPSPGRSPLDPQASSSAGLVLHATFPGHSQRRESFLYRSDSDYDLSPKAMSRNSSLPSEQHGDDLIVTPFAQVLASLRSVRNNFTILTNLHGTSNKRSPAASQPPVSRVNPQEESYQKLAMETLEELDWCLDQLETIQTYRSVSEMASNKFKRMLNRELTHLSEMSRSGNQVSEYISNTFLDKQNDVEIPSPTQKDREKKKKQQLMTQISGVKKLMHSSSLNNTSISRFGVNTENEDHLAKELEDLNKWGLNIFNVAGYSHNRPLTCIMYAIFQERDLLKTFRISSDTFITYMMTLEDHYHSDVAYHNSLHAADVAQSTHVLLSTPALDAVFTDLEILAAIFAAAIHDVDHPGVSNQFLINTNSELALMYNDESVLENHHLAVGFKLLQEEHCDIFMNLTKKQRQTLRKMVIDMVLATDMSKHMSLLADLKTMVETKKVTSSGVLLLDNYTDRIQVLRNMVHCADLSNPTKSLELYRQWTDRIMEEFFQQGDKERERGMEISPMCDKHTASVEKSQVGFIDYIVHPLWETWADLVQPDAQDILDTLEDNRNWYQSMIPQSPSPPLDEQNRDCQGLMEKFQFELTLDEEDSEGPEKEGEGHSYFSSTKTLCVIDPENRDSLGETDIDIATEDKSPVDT
Glucocorticoid receptor (Homo sapiens), sequence (P04150 whole entry, looked up, the tested form may be a part): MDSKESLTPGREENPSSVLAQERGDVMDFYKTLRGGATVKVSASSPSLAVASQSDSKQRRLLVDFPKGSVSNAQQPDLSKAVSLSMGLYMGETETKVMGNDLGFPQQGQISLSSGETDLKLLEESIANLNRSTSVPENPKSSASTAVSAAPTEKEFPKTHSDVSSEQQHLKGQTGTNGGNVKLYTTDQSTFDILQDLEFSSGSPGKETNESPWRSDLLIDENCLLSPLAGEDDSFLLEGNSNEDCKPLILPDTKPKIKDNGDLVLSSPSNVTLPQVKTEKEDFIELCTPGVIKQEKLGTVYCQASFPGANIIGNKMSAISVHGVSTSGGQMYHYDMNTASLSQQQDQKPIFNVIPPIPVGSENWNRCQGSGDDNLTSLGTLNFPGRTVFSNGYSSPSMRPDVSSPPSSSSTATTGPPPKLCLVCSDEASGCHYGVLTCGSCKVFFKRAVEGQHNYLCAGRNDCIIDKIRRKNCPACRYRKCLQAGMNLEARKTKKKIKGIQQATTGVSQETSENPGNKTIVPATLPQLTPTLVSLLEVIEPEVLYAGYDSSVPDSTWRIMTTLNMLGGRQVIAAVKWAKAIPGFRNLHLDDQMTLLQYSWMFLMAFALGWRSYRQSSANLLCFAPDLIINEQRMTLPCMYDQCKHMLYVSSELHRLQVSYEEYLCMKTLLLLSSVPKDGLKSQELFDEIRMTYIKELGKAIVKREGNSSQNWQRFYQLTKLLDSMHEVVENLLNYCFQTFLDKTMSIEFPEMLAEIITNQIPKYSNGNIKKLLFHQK
Cytochrome P450 1A2 (Homo sapiens), sequence (P05177 whole entry, looked up): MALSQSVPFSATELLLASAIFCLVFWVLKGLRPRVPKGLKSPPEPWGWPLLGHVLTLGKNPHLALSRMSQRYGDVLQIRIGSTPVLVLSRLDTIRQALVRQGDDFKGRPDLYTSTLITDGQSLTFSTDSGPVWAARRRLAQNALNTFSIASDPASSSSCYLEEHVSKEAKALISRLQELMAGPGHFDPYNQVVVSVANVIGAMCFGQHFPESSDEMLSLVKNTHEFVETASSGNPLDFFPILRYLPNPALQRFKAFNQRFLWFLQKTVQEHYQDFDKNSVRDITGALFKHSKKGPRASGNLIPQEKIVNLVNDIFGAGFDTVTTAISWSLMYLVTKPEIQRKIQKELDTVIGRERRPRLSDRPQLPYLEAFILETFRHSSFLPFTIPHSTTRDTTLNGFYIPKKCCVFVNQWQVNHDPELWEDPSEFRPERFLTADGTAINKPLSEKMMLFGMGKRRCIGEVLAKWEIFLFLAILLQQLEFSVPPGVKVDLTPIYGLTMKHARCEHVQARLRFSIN

Consider `COC(=O)[C@@H]1O[C@@H](SCCN)[C@@H](O)[C@H](O)[C@H]1O`, for which the Potency in assay [1] is greater than 11.4 µM; in [6], greater than 46 µM; in assay [7], greater than 9.22 µM. Moreover, the figures for the activity change, negative = inhibition in assay [2], in assay [3] and in assay [4] were 0.576%, 10.2% [at 2.29 µM] and 2.51%, respectively. Besides, the activity, negative = inhibition in assay [5] is -0.339%. Also, the Potency entry in assay [8] and in assay [9] was “inactive” each time.

Turning to `O=C(O)[C@@H]1CS[C@@]2(CCCN(Cc3ccccc3)C2)N1`, the Potency in [1] was greater than 11.4 µM; in assay [6], greater than 46 µM; in assay [7], greater than 9.22 µM. Besides, the figures for the activity change, negative = inhibition in [2], in assay [3] and in assay [4] were 8.03%, -12% [at 2.29 µM] and 18.2%, respectively. In assay [5], the activity, negative = inhibition is 2.47%. The Potency result in assay [8] and in assay [9] was “inactive” each time.

Consider `Cn1ccnc1C[C@@](C)(O)c1ccccc1`, for which the figures for the Potency in assay [1], in [6] and in [7] were greater than 11.4 µM, greater than 46 µM and greater than 9.22 µM, respectively. Besides, the activity change, negative = inhibition in assay [2] is 7.99%; in assay [4], 2.18%. Further, the Potency result in assay [3], in [8] and in [9] was “inactive” in each case. Further, in assay [5], the activity, negative = inhibition was 8.21%.

For the compound `CCN(CCO)C[C@H]1CCC[C@H]2CCCC[C@@H]21`, the Potency in assay [1] is greater than 11.4 µM; in [3] it was 5.01 µM (active); in assay [6] it was greater than 46 µM; in assay [7], greater than 9.22 µM. The figures for the activity change, negative = inhibition in [2] and in [4] were 16.9% and 0.328%, respectively. Besides, the activity, negative = inhibition in assay [5] is 4.97%. For the same compound, the Potency result in assay [8] and in assay [9] was “inactive” throughout.

Consider `N[C@@](CC(=O)O)(Cc1ccccc1)C(=O)O`, for which the Potency in assay [1] was greater than 11.4 µM; in [6], greater than 46 µM; in assay [7] it was greater than 9.22 µM. The values for the activity change, negative = inhibition in [2], in [3] and in [4] were -6.1%, -13.4% [at 2.29 µM] and 0.819%, respectively. For the same compound, the activity, negative = inhibition in [5] was 6.06%. In addition, the Potency entry in assay [8] and in [9] was “inactive” each time.

As for `O=C(Nc1ccc2oc(=O)c(C(=O)O)cc2c1)Oc1ccccc1`, the figures for the Potency in assay [1], in [6] and in assay [7] were greater than 11.4 µM, greater than 46 µM and greater than 9.22 µM, respectively. Also, the activity change, negative = inhibition was -4.82% in assay [2], -15.3% [at 2.29 µM] in assay [3] and 9.87% in assay [4]. The activity, negative = inhibition in assay [5] was 1.95%. Also, the Potency entry in assay [8] and in assay [9] was “inactive” each time.

For the compound `NS(=O)(=O)c1ccc(N=Nc2c(O)c(C(=O)O)cc3ccccc23)cc1`, the figures for the Potency in [1], in assay [6] and in [7] were greater than 11.4 µM, greater than 46 µM and greater than 9.22 µM, respectively. Besides, the figures for the activity change, negative = inhibition in [2] and in assay [4] were 1.12% and 3.68%, respectively. Also, the Potency entry in assay [3], in assay [8] and in assay [9] was “inactive” in each case. Further, the activity, negative = inhibition in assay [5] is 5.99%.

For the compound `COc1ccc(-c2nc(N)c3ncn([C@H]4O[C@@H](CO)[C@@H](O)[C@@H]4O)c3n2)cc1`, the Potency was greater than 11.4 µM in assay [1], greater than 46 µM in [6] and greater than 9.22 µM in assay [7]. Moreover, the values for the activity change, negative = inhibition in assay [2], in assay [3] and in assay [4] were -12.4%, -13% [at 2.29 µM] and 0.656%, respectively. Besides, the activity, negative = inhibition in [5] was 3.98%. Further, the Potency entry in assay [8] and in assay [9] was “inactive” in each case.

On to `CC(C)(N)C(=O)N[C@@H]1C(=O)N2[C@@H]1SC(C)(C)[C@H]2C(=O)O`, for which the Potency was greater than 11.4 µM in assay [1], greater than 46 µM in assay [6] and greater than 9.22 µM in [7]. For the same compound, the activity change, negative = inhibition in assay [2] was -6.43%; in assay [3] it was 4.4% [at 2.29 µM]; in assay [4], -0.727%. In assay [5], the activity, negative = inhibition was -0.982%. Besides, the Potency result in assay [8] and in [9] was “inactive” in each case.

For `CC(C)(C)c1ccc(OC(=O)Nc2ccc(O)c(C(=O)O)c2)cc1`, the values for the Potency in [1], in assay [6] and in assay [7] were greater than 11.4 µM, greater than 46 µM and greater than 9.22 µM, respectively. Also, the activity change, negative = inhibition in [2] is -0.0209%; in [3], 6.5% [at 2.29 µM]; in [4], 6.49%. Moreover, in assay [5], the activity, negative = inhibition was 0.0223%. Further, the Potency entry in [8] and in assay [9] was “inactive” throughout.

Take `CC1=CC(=O)CC(C)(C)[C@]1(O)/C=C\C(C)=C\C(=O)O`: the Potency was greater than 11.4 µM in [1], greater than 46 µM in assay [6] and greater than 9.22 µM in assay [7]. Also, the activity change, negative = inhibition is 2.59% in assay [2] and -29.1% in assay [4]. The Potency result in [3], in [8] and in [9] was “inactive” each time. Moreover, the activity, negative = inhibition in assay [5] was 2.83%.

On to `CC1CCC(O)([C@](C)(C(=O)O)c2ccccc2)CC1` (stereo partly specified), for which the Potency was greater than 11.4 µM in assay [1], greater than 46 µM in [6] and greater than 9.22 µM in assay [7]. In addition, the activity change, negative = inhibition in assay [2] is -5.12%; in assay [4], -26.7%. Also, the Potency result in [3], in assay [8] and in assay [9] was “inactive” in each case. Besides, the activity, negative = inhibition in assay [5] is -1.34%.

Take `C[N+](C)(N)Cc1csc(-c2ccc(Cl)cc2)n1`: the figures for the Potency in assay [1], in [6] and in assay [7] were greater than 11.4 µM, greater than 46 µM and greater than 9.22 µM, respectively. Further, the activity change, negative = inhibition in assay [2] is 8.47%; in assay [3], -4.2% [at 2.29 µM]; in assay [4] it was -11.8%. In assay [5], the activity, negative = inhibition is 0.559%. Moreover, the Potency result in assay [8] and in [9] was “inactive” in each case.

Turning to `C[C@@]1(CCOCc2ccccc2)NC(=O)NC1=O`, the values for the Potency in assay [1], in assay [6] and in assay [7] were greater than 11.4 µM, greater than 46 µM and greater than 9.22 µM, respectively. Besides, the activity change, negative = inhibition in [2] was 7.73%; in assay [4] it was -2.8%. Also, the Potency result in assay [3], in [8] and in assay [9] was “inactive” in each case. For the same compound, the activity, negative = inhibition in assay [5] is 8.58%.
